# According to PubChem BioAssay (NCI):
# Compounds without any hit were thinned out: in the full panel of roughly 79,000, 15% have a hit. Unmarked numbers belong to inactive results. Active and inactive are the calls of the source. Cut-off read from the data, not from the text of the source: active = growth inhibition above about 70%; inactive = the rest.
# Assay: NCI Yeast Anticancer Drug Screen. Data for the rad18 strain (AID 177)
# Details: S. cerevisiae rad18 mutant growth inhibition; at 3.7 µM; stronger effect = higher value
# Method in brief: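 Steps: expose repair-mutant yeast to compound; measure growth; express as inhibition relative to vehicle control.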
row,Structure (SMILES),growth inhibition
1,COc1ccc(/C=C2\CCc3ccccc3C2=O)cc1OC,-10%
2,O=Cc1ccccc1B(O)O,34%
3,CC(=O)CC[N+](C)(C)C,-11%
4,O=C(O)[C@H]1[C@@H](C2CCCCC2)O[C@@H](C2CCCCC2)O[C@H]1C(F)(F)F,-4%
5,CN(NC(=O)/C(=C/C=C/c1ccccc1)NC(=O)c1ccccc1)C1=C(Cl)C(=O)[N+](c2ccccc2)=CC1,26%
6,CCCCOc1ccc(Nc2c3ccccc3nc3ccccc23)cc1,-9%
7,N#C/C(=C1C=C/C(=N\O)C(Cl)=C\1)c1ccccc1,1%
8,COc1ccc(C(=O)OCCc2ccccc2)cc1,3%
9,Cc1c2ccncc2c(C)c2c1oc1ccccc12,32%
10,CCCC#CCOC(=O)c1cc([N+](=O)[O-])cc([N+](=O)[O-])c1,81% (active)
11,Nc1nc(Nc2ccccc2)nc(Nc2ccccc2)n1,5%
12,COc1ccc(/C=C2\S/C(=N/Nc3nc(-c4ccccc4)cs3)NC2=O)cc1OC,83% (active)
13,CC(O)CN1C(=O)c2cccc3cc([N+](=O)[O-])cc(c23)C1=O (configuration not stated),2%
14,COC1=C(N=[N+]=[N-])C(=O)c2ncccc2C1=O,89% (active)
15,CCN(CC)c1ccc(N=Nc2cc(S(=O)(=O)O)ccc2O)c(O)c1,3%
16,CN(C)CCNC(=O)c1cccc2nc3c(ccc4ccccc43)nc12,2%
17,O=S(=O)(CCC[C@H]1[C@@H](CCOCc2ccccc2)C2CCCN1O2)c1ccccc1 (some centres not stated),6%
18,CCC(C)/C(C)=N/NC(N)=O (configuration not stated),0%
19,Nc1c([N+](=O)[O-])cc2c3c(cccc13)CC2,71% (active)
20,CC1=Cc2ccc(C)cc2C(=O)C1=O,28%
21,C=Cc1c(C)c(O)cc2c1-c1ccc(O)c(C)c1CC2,-7%
22,C[n+]1c(-c2ccc(NC(=O)c3ccc(C(=O)Nc4ccc(-c5cn6ccccc6[n+]5C)cc4)cc3)cc2)cn2ccccc21,2%
23,CNC(=O)OCc1c(COC(=O)NC)c(C)n(-c2ccc(Cl)c(Cl)c2)c1C,-33%
24,C[Si](C)(C)Cc1ccccc1C(=O)O,3%

# Same assay, conditions: S. cerevisiae rad18 mutant growth inhibition; at 11.0 µM; stronger effect = higher value
row,Structure (SMILES),growth inhibition
1,COc1ccc(/C=C2\CCc3ccccc3C2=O)cc1OC,-18%
2,O=Cc1ccccc1B(O)O,94% (active)
3,CC(=O)CC[N+](C)(C)C,14%
4,O=C(O)[C@H]1[C@@H](C2CCCCC2)O[C@@H](C2CCCCC2)O[C@H]1C(F)(F)F,-8%
5,CN(NC(=O)/C(=C/C=C/c1ccccc1)NC(=O)c1ccccc1)C1=C(Cl)C(=O)[N+](c2ccccc2)=CC1,77% (active)
6,CCCCOc1ccc(Nc2c3ccccc3nc3ccccc23)cc1,89% (active)
7,N#C/C(=C1C=C/C(=N\O)C(Cl)=C\1)c1ccccc1,-2%
8,COc1ccc(C(=O)OCCc2ccccc2)cc1,0%
9,Cc1c2ccncc2c(C)c2c1oc1ccccc12,56%
10,CCCC#CCOC(=O)c1cc([N+](=O)[O-])cc([N+](=O)[O-])c1,99% (active)
11,Nc1nc(Nc2ccccc2)nc(Nc2ccccc2)n1,2%
12,COc1ccc(/C=C2\S/C(=N/Nc3nc(-c4ccccc4)cs3)NC2=O)cc1OC,97% (active)
13,CC(O)CN1C(=O)c2cccc3cc([N+](=O)[O-])cc(c23)C1=O (configuration not stated),9%
14,COC1=C(N=[N+]=[N-])C(=O)c2ncccc2C1=O,94% (active)
15,CCN(CC)c1ccc(N=Nc2cc(S(=O)(=O)O)ccc2O)c(O)c1,2%
16,CN(C)CCNC(=O)c1cccc2nc3c(ccc4ccccc43)nc12,11%
17,O=S(=O)(CCC[C@H]1[C@@H](CCOCc2ccccc2)C2CCCN1O2)c1ccccc1 (some centres not stated),4%
18,CCC(C)/C(C)=N/NC(N)=O (configuration not stated),-7%
19,Nc1c([N+](=O)[O-])cc2c3c(cccc13)CC2,86% (active)
20,CC1=Cc2ccc(C)cc2C(=O)C1=O,66%
21,C=Cc1c(C)c(O)cc2c1-c1ccc(O)c(C)c1CC2,4%
22,C[n+]1c(-c2ccc(NC(=O)c3ccc(C(=O)Nc4ccc(-c5cn6ccccc6[n+]5C)cc4)cc3)cc2)cn2ccccc21,24%
23,CNC(=O)OCc1c(COC(=O)NC)c(C)n(-c2ccc(Cl)c(Cl)c2)c1C,1%
24,C[Si](C)(C)Cc1ccccc1C(=O)O,1%

# Same assay, conditions: S. cerevisiae rad18 mutant growth inhibition; at 33.0 µM; stronger effect = higher value
row,Structure (SMILES),growth inhibition
1,COc1ccc(/C=C2\CCc3ccccc3C2=O)cc1OC,19%
2,O=Cc1ccccc1B(O)O,98% (active)
3,CC(=O)CC[N+](C)(C)C,-2%
4,O=C(O)[C@H]1[C@@H](C2CCCCC2)O[C@@H](C2CCCCC2)O[C@H]1C(F)(F)F,-6%
5,CN(NC(=O)/C(=C/C=C/c1ccccc1)NC(=O)c1ccccc1)C1=C(Cl)C(=O)[N+](c2ccccc2)=CC1,90% (active)
6,CCCCOc1ccc(Nc2c3ccccc3nc3ccccc23)cc1,99% (active)
7,N#C/C(=C1C=C/C(=N\O)C(Cl)=C\1)c1ccccc1,2%
8,COc1ccc(C(=O)OCCc2ccccc2)cc1,9%
9,Cc1c2ccncc2c(C)c2c1oc1ccccc12,95% (active)
10,CCCC#CCOC(=O)c1cc([N+](=O)[O-])cc([N+](=O)[O-])c1,99% (active)
11,Nc1nc(Nc2ccccc2)nc(Nc2ccccc2)n1,31%
12,COc1ccc(/C=C2\S/C(=N/Nc3nc(-c4ccccc4)cs3)NC2=O)cc1OC,96% (active)
13,CC(O)CN1C(=O)c2cccc3cc([N+](=O)[O-])cc(c23)C1=O (configuration not stated),67%
14,COC1=C(N=[N+]=[N-])C(=O)c2ncccc2C1=O,96% (active)
15,CCN(CC)c1ccc(N=Nc2cc(S(=O)(=O)O)ccc2O)c(O)c1,-2%
16,CN(C)CCNC(=O)c1cccc2nc3c(ccc4ccccc43)nc12,61%
17,O=S(=O)(CCC[C@H]1[C@@H](CCOCc2ccccc2)C2CCCN1O2)c1ccccc1 (some centres not stated),7%
18,CCC(C)/C(C)=N/NC(N)=O (configuration not stated),3%
19,Nc1c([N+](=O)[O-])cc2c3c(cccc13)CC2,83% (active)
20,CC1=Cc2ccc(C)cc2C(=O)C1=O,99% (active)
21,C=Cc1c(C)c(O)cc2c1-c1ccc(O)c(C)c1CC2,98% (active)
22,C[n+]1c(-c2ccc(NC(=O)c3ccc(C(=O)Nc4ccc(-c5cn6ccccc6[n+]5C)cc4)cc3)cc2)cn2ccccc21,81% (active)
23,CNC(=O)OCc1c(COC(=O)NC)c(C)n(-c2ccc(Cl)c(Cl)c2)c1C,97% (active)
24,C[Si](C)(C)Cc1ccccc1C(=O)O,65%
